LmPK inh = qHTS Assay for Inhibitors of Leishmania Mexicana Pyruvate Kinase (LmPK). purified LmPK, Kinase-Glo ATP luminescence, 1 h. Potency, µM (titrated, usually from 57.5 µM), usual class: inhibitors. hit rate 0.37% among 290,000
Target sequence (Q27686 whole entry, looked up): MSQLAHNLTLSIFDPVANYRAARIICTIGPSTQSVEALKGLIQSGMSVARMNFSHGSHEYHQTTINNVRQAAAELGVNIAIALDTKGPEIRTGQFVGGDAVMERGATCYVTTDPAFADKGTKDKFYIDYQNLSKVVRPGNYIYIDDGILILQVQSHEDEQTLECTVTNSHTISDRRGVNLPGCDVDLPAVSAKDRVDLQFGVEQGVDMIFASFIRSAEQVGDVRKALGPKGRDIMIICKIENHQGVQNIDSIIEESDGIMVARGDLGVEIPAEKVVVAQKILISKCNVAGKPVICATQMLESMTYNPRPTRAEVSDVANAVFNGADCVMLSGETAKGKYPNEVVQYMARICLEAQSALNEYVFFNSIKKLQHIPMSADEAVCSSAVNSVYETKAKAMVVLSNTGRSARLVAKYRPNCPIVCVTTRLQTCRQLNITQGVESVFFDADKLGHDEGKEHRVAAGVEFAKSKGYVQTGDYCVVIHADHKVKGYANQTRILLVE
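ATP generated from ADP (0.1 mM) and PEP (0.5 mM) by 0.1 nM LmPK over 1 h at room temperature (pH 7.2 imidazole buffer) was detected by coupled luciferase luminescence. Values were normalized to uninhibited and no-enzyme wells.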
RE007 growth inh = qHTS Assay for Inhibitors of the HIV-1 protein Vpr; S. pombe RE007 Vpr strain, BacTiter-Glo ATP luminescence, 24 h; Potency, µM (titrated, usually from 92.2 µM), most hits filed as inhibitors; hit rate 0.21% among 360,000; AID 651644, 2012; active = well fitted falling curve with a large enough effect; inconclusive = small, poorly fitted or top-dose-only effect; inactive = no such curve, though single readings can be large or run the other way; note: nearly all actives have a fitted effect of over 50% in size
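Fission yeast RE007 carrying one integrated HIV-1 vpr copy, seeded at OD 0.01 in PMG+AL medium with 23 nL pinned compound. Grown 24 h at 30 degrees; viability read by BacTiter-Glo luminescence after 5 min.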
Shiga inhibitor = A qHTS for Small Molecule Inhibitors of Shiga Toxin. Vero cells, Shiga toxin protein synthesis inhibition reporter. hit rate 9.2% among 290,000. inhibition, % at 38.7 µM; in the data active = inhibition mostly above about 28%, no sharp cut-off; inactive = mostly below about 43%
CHX counter = Cycloheximide Counterscreen for Small Molecule Inhibitors of Shiga Toxin | cell reporter, cycloheximide protein synthesis inhibition counterscreen | max response, % | hit rate 12% among 300,000; in the data active = max response mostly above about 13%, no sharp cut-off; inactive = mostly below about 14%; note: read at 38.3 µM for the half of the compounds with a filed dose
FBPA Giardia inh = qHTS Assay for Inhibitors of Fructose-1,6-bisphosphate Aldolase from Giardia Lamblia. A8B2U2. purified Giardia FBPA. Potency, µM (series often up to 59.6 µM), usual class: inhibitors. hit rate 0.71% among 290,000. AID 2451, 2010; note: nearly all actives have a fitted effect of over 55% in size
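40 nM FBPA preincubated 10 min at RT with compound (up to 57.5 uM final), then substrate plus GAPDH/TPI/NAD/arsenate coupling and diaphorase/resazurin added. Fluorescence read after 20 min at RT, 525/598 nm.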
TbPYK inhibitor = qHTS of Trypanosoma Brucei Inhibitors; TbPYK enzyme, Kinase-Glo Plus ATP luminescence, 45 min; Potency, µM (doses to about 76.8 µM), usual class: inhibitors; hit rate 0.12% among 410,000; note: nearly all actives have a fitted effect of over 50% in size
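TbPYK + substrate in 50 mM TEA pH 7.2, 100 mM KCl, 10 mM MgCl2, 0.05% BSA, 0.01% Tween-20; cpd pinned; ADP 130 uM final; 45 min RT; Kinase-Glo Plus 10 min; luminescence endpoint.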
Hits are given with their value; 0 = inactive; ? = inconclusive; - = no result given; ! = not active in a repeat; [ ] = another dose, or the depositor's remark. Many of the other results were omitted from the sample, so hits are more common in it than they were. Unless noted, calls come from the whole dose curve; as a rule, active = well fitted curve in the direction sought with a large enough effect; inconclusive = small, poorly fitted or top-dose-only effect, or another doubt; inactive = no such curve, though single readings can be large; an effect the other way counts as inactive or inconclusive.

SMILES	LmPK inh	RE007 growth inh	Shiga inhibitor	CHX counter	FBPA Giardia inh	TbPYK inhibitor
COc1ccc(/C=N/N=C/c2ccc(OC)c(O)c2)cc1O	0	0	0	35.8	-	0
Cc1ccc(Nc2c3c(nc4nncn24)CCC3)c(C)c1	-	-	-	-	-	0
Cc1ccccc1OCC(=O)OCC(=O)NCC1CCCO1 (centres undefined)	0	0	0	0	0	0
CCn1cc(S(=O)(=O)c2ccc(C)cc2)c(=O)c2cc(F)c(N3CCCCCC3)cc21	-	-	-	-	-	0
COc1ccc(C(=O)n2nc(-c3ccc(Cl)cc3)nc2NCc2ccco2)cc1	-	-	-	-	-	0
Cc1cc(C(=O)COc2ccc(F)cc2Br)c(C)n1C	0	0	0	30	0	0
CCOC(=O)c1c(C)nc(-c2ccccc2)nc1N	0	?	123	33	0	0
COC(=O)CN(C)C(=O)c1ccc(OC2CCN(S(=O)(=O)N(C)C)CC2)cc1	0	0	33.4	21.1	0	0
CCNc1ncc2nc(-c3ccc(Cl)cc3)c(=O)n(Cc3ccc(F)cc3)c2n1	-	-	-	-	0	-
O=C(Cn1ncc(Cl)c(Cl)c1=O)Nc1ccc2c(c1)OCO2	-	0	-	-	-	0
CC(C)c1cc(C(N)=O)c(NC(=O)c2cccc(COc3ccc(Cl)cc3)c2)s1	0	0	200	70	0	0
CC[C@@H]1CC2=C(C(=O)OC(C)(C)O2)[C@@H](c2ccc(Cl)cc2)O1	-	0	-	-	-	0
Cc1ccc(C(=O)N2c3nc(-c4ccco4)nn3C3(CCCCC3)[C@@H]3CCCC[C@@H]32)cc1	-	-	-	-	-	0
CC(C)=CCc1c(O)cc2c(c1O)C(=O)CC(c1ccc(O)cc1)O2 (centres undefined)	0	0	0	22.9	0	0
COc1ccc(C(CC(=O)NCc2ccccc2Cl)N2Cc3ccccc3C2=O)cc1OC (centres undefined)	-	-	-	-	-	0
CCOC(=O)Nc1cc(C(=O)OC)cc(C(=O)OC)c1	0	0	0	0	0	0
CNS(=O)(=O)c1ccc(NCC2COc3ccccc3O2)c([N+](=O)[O-])c1 (centres undefined)	0	0	0	16.4	0	0
COc1cccc(NC(=O)Cn2c(=O)n(Cc3ccc(C(=O)NCc4ccc5c(c4)OCO5)cc3)c(=O)c3ccccc32)c1	-	-	-	-	-	0
C[C@@H]1CN([C@H](C)CO)C(=O)CCCn2nncc2CO[C@H]1CN(C)Cc1cccc2c1OCCCO2	-	0	-	-	-	0
Cc1ccc2oc(C(=O)N3CCN(c4cccc(C)n4)CC3)c(C)c2c1	0	0	-	27	0	0
COc1ccccc1N1CCN(Cc2cc(=O)n3ccsc3n2)CC1	0	0	0	0	0	0
CC1=C(C(=O)N(C(C)C)C(C)C)CC(CC(=O)NC(c2ccccc2)c2ccccc2)C(=O)N1CCCN1CCCC1=O (centres undefined)	-	0	-	-	-	0
CC1=N/C(=C/c2cccnc2)C(=O)O1	0	0	0	34	0	0
O=C(O)c1cccc(N/N=C/C2=C(Cl)c3cc(Cl)ccc3SC2)c1	0	0	129.0	65.0	0	0
CC(c1ccncn1)N(C)C(=O)c1ccc2oc(Cc3ccccc3)nc2c1 (centres undefined)	0	0	50	34	-	0
SMILES	LmPK inh	RE007 growth inh	Shiga inhibitor	CHX counter	FBPA Giardia inh	TbPYK inhibitor
O=C(CSc1ccc(-c2ccco2)nn1)N1CCCCC1	0	0	62.3	60.9	12.6µM	0
C/C(=N\NC(=O)c1ccc(Br)o1)c1cc2c(cc1NC(=O)CCC(=O)O)OCO2	0	0	34	19	-	0
Cc1ccc(NC(=O)N2CCN(c3ncccc3C(F)(F)F)CC2)cc1	0	0	0	15.3	0	0
O=C(OC1CO[C@H]2O[C@@H]1[C@H](OC(=O)c1ccccc1)[C@H]2OC(=O)c1ccccc1)c1ccccc1 (some centres undefined)	-	0	-	-	-	0
O=C(C1CCCN(C2CC(=O)N(c3ccc(F)cc3)C2=O)C1)N1CCCC1 (centres undefined)	0	45µM	0	0	-	0
CC(C)CCNC(=O)c1ccc(Cl)c(NC(=O)Cc2ccccc2)c1	0	-	45	0	0	-
CC1=CC(C)=Nc2ccc(C)cc2N1	0	0	94!	27	?	0
Nc1nc(-c2ccc3c(c2)CCCC3)cs1	0	?	93	36	0	0
COc1ccccc1NC(=O)CSc1nnc(-c2ccoc2C)o1	-	0	-	-	-	0
Nc1ccc(Oc2ccc3c(c2)C(=O)N(CC2CCCO2)C3=O)cc1 (centres undefined)	0	0	50	42	0	0
O=C(Nc1ccc2c(c1)OCO2)c1ccccc1	0	0	86.8	53.4	0	0
COc1ccc(OC)c(CCNC(=O)c2nn(C)c3c2CSc2ccccc2-3)c1	-	-	-	-	-	0
O=S(=O)(c1ccccc1)n1ccc(-c2cnc(-c3ccccc3)s2)n1	0	0	0	10.5	0	0
COC(=O)c1cc(=O)c(O)c2c(O)c(O)ccc2c1	-	-	-	-	5µM	-
CCCOc1ccc(N2C(=O)CC(N3CCOCC3)C2=O)cc1 (centres undefined)	0	?	0	0	0	0
Cc1ccccc1NC(=O)CCCCCN1C(=O)[C@@H]2Cc3ccccc3CN2C1=O	0	0	0	0	-	0
Cc1c(C(=O)NCc2ccccc2CN2CCCC2)oc2c(F)cccc12	-	0	-	-	-	0
Cc1nn(CC(=O)NCC(C)c2ccccc2)c(=O)c2cc3ccccc3n12 (centres undefined)	-	-	-	-	-	0
CCc1cccc(NC(=O)CSC2=Nc3ccccc3N=C(c3ccc(F)cc3)C2)c1	-	-	-	-	-	0
c1csc(-c2nnc(N3CCCCCC3)c3ccccc23)c1	0	0	77.3	15.1	?	0
COc1ccc(C(=O)Nc2cccc(C(C)=O)c2)c(OC)c1OC	0	0	69	22	0	0
CN(C)c1ccc(C=C2SC(=S)NC2=O)cc1	-	0	-	-	-	0
COc1ccccc1NC(=O)Cn1c(CCC(=O)O)ccc1-c1ccccc1	0	0	0	0	0	0
O=c1oc2ccccc2n1CSC1=NCCS1	0	?	0	19	0	0
CC1CCCCC12NC(=O)N(CC(=O)NCc1cccs1)C2=O (centres undefined)	-	0	-	-	-	0
SMILES	LmPK inh	RE007 growth inh	Shiga inhibitor	CHX counter	FBPA Giardia inh	TbPYK inhibitor
O=C(NCC(c1cccs1)N1CCOCC1)c1cc(S(=O)(=O)N2CCOCC2)ccc1Cl (centres undefined)	-	0	-	-	-	0
O=C(CSc1nnc2c3c4c(sc3ncn12)CCCC4)NCc1ccco1	0	0	0	0	0	0
Cc1cccc(NC(=O)c2ccc(Cn3nc(N4CCN(c5ccccc5)CC4)ccc3=O)o2)c1C	-	-	-	-	-	0
CCN(CC)c1ccc(/C=c2\sc3nc4ccccc4n3c2=O)c(O)c1	0	0	38	0	0	0
O=C(N/N=C1\CCCc2ccccc21)c1cccc(Br)c1	0	0	59	38	0	0
CCCn1c(NC(=O)c2ccc([N+](=O)[O-])o2)nc2ccccc21	-	0	-	-	-	0
c1ccc(-c2csc(NC3=NCCCCC3)n2)cc1	0	0	0	43	0	0
COc1ccc(-c2nc3nc(C)cc(N4CCN(c5cccc(C(F)(F)F)c5)CC4)n3n2)cc1	-	-	-	-	-	0
COc1ccc(CCNC(=S)N2CCC(C(N)=O)CC2)cc1	0	0	0	0	0	0
Oc1ccccc1C1C=C(c2ccc3c(c2)OCO3)NC(c2c(F)cccc2Cl)N1 (centres undefined)	-	-	97.2	45.6	-	-
N#Cc1ccc(-c2csc(NC3=NCCCCC3)n2)cc1	0	0	73	20	0	0
